# Bioassay records from PubChem.
# KAT2A inh: blocks human GCN5L2 histone acetyltransferase; Q92830; GCN5L2 HAT assay, ThioGlo1 CoA-SH fluorescence; Potency, µM (series often up to 58.9 µM), inactives show at the top dose activity change, negative = inhibition, hits mostly inhibitors; 390,000 tested, 0.21% active; AID 504327; further: on the % scale 0 is the no-effect control and ±100 the full control effect
# Target sequence (Q92830 whole entry, looked up): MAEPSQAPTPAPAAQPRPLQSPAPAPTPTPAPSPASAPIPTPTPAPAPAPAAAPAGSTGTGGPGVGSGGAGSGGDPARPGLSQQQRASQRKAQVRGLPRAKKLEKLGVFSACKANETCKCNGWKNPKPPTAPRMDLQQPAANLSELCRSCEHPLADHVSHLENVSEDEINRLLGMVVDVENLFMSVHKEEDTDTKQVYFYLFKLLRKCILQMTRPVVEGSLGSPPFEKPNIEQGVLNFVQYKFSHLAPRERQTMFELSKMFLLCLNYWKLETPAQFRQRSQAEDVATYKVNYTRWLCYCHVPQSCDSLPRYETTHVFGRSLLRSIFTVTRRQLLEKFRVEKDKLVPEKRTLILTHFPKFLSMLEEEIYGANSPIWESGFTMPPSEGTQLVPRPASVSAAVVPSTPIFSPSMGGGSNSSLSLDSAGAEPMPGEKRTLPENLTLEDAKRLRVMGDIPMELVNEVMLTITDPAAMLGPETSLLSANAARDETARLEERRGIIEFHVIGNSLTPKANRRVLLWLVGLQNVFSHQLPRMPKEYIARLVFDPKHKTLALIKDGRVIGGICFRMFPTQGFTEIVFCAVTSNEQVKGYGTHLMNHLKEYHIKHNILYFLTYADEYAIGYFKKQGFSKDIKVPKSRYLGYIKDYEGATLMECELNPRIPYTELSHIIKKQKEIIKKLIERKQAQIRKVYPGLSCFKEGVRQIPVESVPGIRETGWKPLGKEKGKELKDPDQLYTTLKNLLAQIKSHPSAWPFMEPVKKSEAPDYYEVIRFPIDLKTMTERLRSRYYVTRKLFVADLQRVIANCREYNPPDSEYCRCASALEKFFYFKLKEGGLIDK
#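 GCN5L2 (20nM final) in 50mM HEPES, 0.1mM EDTA pH 7.5, 0.01% Tween-20 was preincubated 15 min at room temperature with compound, then given ThioGlo1 (50uM), H3(1-25) peptide (75uM) and acetyl-CoA (70uM); CoA-thiol fluorescence (Ex340/Em540) was read at 0 and 20 min.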
# USP1-UAF1 inh: inhibitors of human USP1/UAF1 deubiquitinase. 390,000 tested, 0.23% active. recombinant USP1/UAF1, Ub-Rhodamine cleavage fluorescence. AID 743255. Potency, µM (doses to about 57.1 µM), inactives show top-dose activity change, negative = inhibition, most hits filed as inhibitors; further: on the % scale 0 is the no-effect control and ±100 the full control effect; nearly all actives have a fitted effect of over 60% in size
#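 USP1/UAF1 complex at 1 nM was preincubated with compound for 15 min at room temperature, then Ub-Rho substrate (150nM final) was added. Fluorescence (480/540 nm) was read kinetically, 6 reads every 60 seconds.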
# PTAP TSG101 blk: blocks PTAP/TSG101 interaction to inhibit HIV-1 budding. Q99816. Potency, µM (top dose mostly 115 µM), for the others: at the highest dose activity change, negative = inhibition, usual class: inhibitors. Fluorescence polarization, FITC-PTAP peptide / Tsg101 binding. 340,000 tested, under 10 active. AID 493005; active means well fitted inhibition curve with a large enough effect in the main read-out, with a control signal flat, not every such curve was filed as active; inconclusive means small, poorly fitted or top-dose-only effect, or effect the other way, or a change in a side signal; inactive means no such curve, though single readings can be large or run the other way; further: % of control where 0% means no effect
#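 Steps: Tsg101 binding domain dispensed (10 uM final), compounds pinned in DMSO, FITC-labeled PTAP-motif peptide added (50 nM final); after 20 min binding at room temperature, polarization measured.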
# PLK1 PBD inh: PLK1 (human) polo-box domain binding inhibition | P53350 | Plk1 PBD binding of FITC phosphopeptide, fluorescence polarization | Potency, µM, for the others: max response, negative = inhibition, most hits filed as inhibitors | 360,000 tested, 2.8% active | AID 720504; further: series mostly up to about 57 µM; on the % scale 0 is the no-effect control and ±100 the full control effect; nearly all actives have a fitted effect of over 65% in size
# VDR inh: blocks the human vitamin D receptor. VDR-SRC2-3 peptide fluorescence polarization, 2 h. AID 504847. P11473. Potency, µM, for inactives: max response, negative = inhibition, most hits filed as inhibitors. 400,000 tested, 0.93% active; further: on the % scale 0 is the no-effect control and ±100 the full control effect
#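 FP read-out; VDR + SRC2-3 coactivator peptide; 23 nl compound by pintool; 2 h RT incubation; reagents held at 4 deg C, protected from light.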
# The depositor's hits bear a star; ? = inconclusive; . = no result shown. Most compounds without a hit are left out; they make up all but 3% or so of the library. Unless noted, the call rests on the fitted dose curve; in most records, active means well fitted curve in the direction sought with a large enough effect; inconclusive means small, poorly fitted or top-dose-only effect, or another doubt; inactive means no such curve, though single readings can be large; an effect the other way counts as inactive or inconclusive. Potency means the concentration at half of the fitted maximal effect.
SMILES,KAT2A inh,USP1-UAF1 inh,PTAP TSG101 blk,PLK1 PBD inh,VDR inh
Cc1noc(C)c1C(=O)OCC(=O)Nc1c(F)cccc1F,-0.9%,-10.7%,0.1%,8.44µM*,50.1µM*
CC(/C=C1\SC(=O)N(CCCC(=O)O)C1=O)=C\c1ccccc1,-13.6%,-23.0%,-4.3%,-4.4%,-12.6%
Nc1nc(SCC(=O)NCCO)nc2sc3c(c12)CCCC3,3.0%,-19.4%,0.3%,23.8µM*,-1.5%
COc1ccc(CNC(=O)c2ccc3nc(C)c(N(C)Cc4ccc(NC(C)=O)cc4)n3c2)cc1,.,.,.,1.5%,.
COc1cc(/C=C2/C(=N)N3N=C(C)SC3=NC2=O)ccc1OS(=O)(=O)c1ccc(C)cc1,-12.1%,-8.5%,-1.9%,21.2µM*,-9.6%
N/C(=N\OC(=O)/C=C/c1ccccc1)c1ccncc1,-13.8%,-16.7%,-2.8%,4.9%,-3.2%
COC(=O)C1=C(C)Nc2ccc(C)cc2S1,-4.0%,-19.7%,-1.1%,?,70.8µM*
O=C(O)c1cccc(-n2sc3ccccc3c2=O)c1,1.26µM*,-24.8%,-3.1%,1.19µM*,7.08µM*
CCC(C)Oc1cc(-c2ccnc(Nc3cccc(Cl)c3)n2)ccn1 (stereo unspecified),-4.4%,?,1.4%,23.8µM*,?
O=C1C=C(Nc2ccccc2)C(=O)c2ccccc21,1.5%,?,-3.0%,0.9%,4.4%
COc1cc(C)cc2oc(=O)c(CC(=O)NCc3cccc(Cl)c3)c(C)c12,-2.3%,-27.3%,.,.,14.3%
O=C(c1ccc(-n2c(SCc3cccc(F)c3)nc3ccccc3c2=O)cc1)N1CCOCC1,-8.5%,-17.5%,-4.8%,26.7µM*,?
CCOC(=O)/C=C1\CC(C(=O)OCC)Oc2c(OC)cccc21 (stereo unspecified),-5.8%,-19.2%,-0.2%,?,79.4µM*
O=C(CSc1ccc(Br)cc1)NCC1(N2CCCCC2)CCCCC1,.,-8.0%,0.6%,-13.4%,0.1%
COc1ccc(SCC(CC(C)C)N2CCN(C)CCC2=O)cc1 (stereo unspecified),.,.,.,.,3.0%
N#Cc1ccccc1NC(=S)NC(=O)c1cccs1,-10.3%,1.0%,-4.7%,8.44µM*,-20.0%
CC(C)c1ccc(CNn2cnnc2)cc1,-20.6%,-28.2%,-2.6%,26.7µM*,-14.8%
COC(=O)c1ccc(-n2nnnc2SC)cc1,0.5%,6.3%,-3.9%,21.2µM*,-18.1%
CCOc1ccc(S(=O)(=O)N(CC)CC(=O)NCc2ccncc2)cc1,2.6%,-2.0%,-6.9%,-9.6%,13.0%
Cc1ccc(C)c(Oc2coc3cc(OC(=O)c4cccs4)ccc3c2=O)c1,.,-7.4%,-1.0%,9.47µM*,-3.2%
C[C@H]1CN([C@@H](C)CO)C(=O)c2cc(NS(=O)(=O)c3ccc(Cl)cc3)ccc2O[C@@H]1CN(C)CC1CCCCC1,-1.8%,-22.9%,-8.2%,-6.8%,89.1µM*
Cc1cc(Br)ccc1NC(=O)CCS(=O)(=O)c1cccc2nsnc12,-14.4%,-0.2%,.,.,-5.1%
CC1=CC(=O)C(C(C)=Nc2ccccc2Cl)C(=O)O1 (stereo unspecified),-3.3%,-3.0%,-5.0%,-6.0%,-2.7%
CSCCC(NC(N)=O)C(=O)Nc1ccc(F)c(Cl)c1 (stereo unspecified),-5.6%,-18.9%,-2.8%,4.5%,7.3%
c1coc(-c2cnc3ccccc3n2)c1,.,-28.0%,.,-16.9%,.
CC(C)NC(=O)c1ccccc1NC(=O)C(C)Oc1ccccc1 (stereo unspecified),-2.1%,-15.2%,0.6%,-5.0%,-6.4%
COc1ccc(NC(=S)NC(NC(=O)c2ccccc2Cl)C(Cl)(Cl)Cl)c([N+](=O)[O-])c1 (stereo unspecified),-6.2%,-26.4%,-3.4%,-7.7%,-11.2%
CCCCCC(CC(=O)O)C(=O)O (stereo unspecified),5.0%,.,.,.,-3.2%
